This passage reports activation results from PubChem BioAssay AID652067 (The Scripps Research Institute Molecular Screening Center, 2013).

The whole screen tested about 370,000 compounds, of which about 5,400 (1.5%) were called active. This is one part of a sample in which actives are shown more often than they occur.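 The calls were made as follows: active = activation above the mean of all tested compounds plus 3 SD (cut at about 5.5% in these data); inactive = the rest.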

The test deals with DAF-12 nuclear receptor (Haemonchus contortus). Briefly: H. contortus DAF-12 nuclear receptor activators, primary screen, cell-based, luminescence, HEK293, lit1-tk-luc reporter (AID 652067).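 Also: 100% = response to 3 µM Δ7-dafachronic acid high control.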 The note with it: HEK293 hcDAF-12 lit1-tk-luc reporter, at 6.8 µM, stronger effect = higher value, 0% DMSO, 100% Δ7-dafachronic acid.
Take `Cc1cc(Br)cn2c(Cc3ccccc3C(F)(F)F)c(-c3ccc(C#N)cc3)nc12`: the activation was 0.68% (inactive).
The value for `Cc1ccc(OC(=O)c2c(C)nn(-c3ccccc3)c2C)cc1` was 5.72% (active); that for `Cc1ccccc1Nc1scc(-c2ccc(Br)cc2)[n+]1-c1ccccc1C` was -0.47% (inactive); that for `O=[N+]([O-])c1cc([N+](=O)[O-])c2cccnc2c1O` was 3.46% (inactive).
The value for `CCOC(=O)/C=C/CN(C(=O)OC(C)(C)C)S(=O)(=O)N1CC=CC1` was -0.7% (inactive); that for `CC(=O)NC(c1ccccc1)c1nc(-c2cccc(C(C)C)c2)cs1` (stereo unspecified) was -2.11% (inactive); that for `Fc1ccccc1-c1cc2cc3c(cc2cn1)OCO3` was 5.75% (active).
The figure for `COc1ccc(C=C(C#N)C#N)c(CSc2ccccn2)c1` is -0.83% (inactive); for `C=CCN=C1NC(c2ccccc2)C(C(=O)OC)=C(C)N1Cc1ccc(C(F)(F)F)cc1` (stereo unspecified) it is 0.87% (inactive).
Turning to `CCCCc1nc2ccccc2c(NC(=O)CN2CCN(C)CC2)c1CCC`, the activation was 0.46% (inactive).
The figure for `COC(=O)C1(S(=O)(=O)C2(C(=O)OC)CCCC2)CCCC1` is -1.17% (inactive).
Take `O=C(NC1CCC1)c1ccc(C#CC2CC2)cn1`: the activation is 1.58% (inactive).
Regarding `Cc1c(C(N)=O)sc2ncn(CCOc3ccccc3)c(=O)c12`, the activation was -0.81% (inactive).
The figure for `COc1ccccc1OCC(=O)OCc1cc(-c2ccco2)on1` is -2.08% (inactive); for `CCN1CCN(C(=O)C2(NC(=O)Nc3cccc(F)c3)CCCCC2)CC1` it is -1.58% (inactive).
The figure for `Oc1ccccc1-c1cc(-c2ccc(Cl)cc2)n[nH]1` is 20.9% (active); for `COC(=O)[C@]12C[C@H](CC(=O)NCc3cccc(C(F)(F)F)c3)C(=O)N(Cc3ccc4c(c3)OCO4)C1=C[C@H](COCc1ccccc1)O[C@@H]2C` it is 0.41% (inactive).
The figure for `COc1cccc(-c2nc3cc(C)ccc3o2)c1` is 14.7% (active); for `Cc1cc(C)c2nc(N3CCC(C(=O)NCCN4CCOCC4)CC3)sc2c1` it is 1.35% (inactive); for `CCOc1ccccc1C(=O)N1CCC[C@@H]1C(=O)N1CCC[C@H]1C(=O)NCc1ccccc1` it is -0.98% (inactive).
Regarding `CC(C)c1cc(C(=O)O)on1`, the activation is -0.85% (inactive).
For the compound `CC(C)CNc1cccc2c1S(=O)(=O)N[C@H](CC(C)C)CO2`, the activation is -1.3% (inactive).
The value for `COC(=O)C1=C(C)N(Cc2cccc(C(F)(F)F)c2)C(=NCc2ccccc2)NC1c1ccccc1C(F)(F)F` (stereo unspecified) was -0.61% (inactive); that for `N#Cc1ccsc1NC(=O)CN1CCCCC1` was -2.18% (inactive).
Consider `O=C1CCCCN1CCCC(=O)N1CCCC(Nc2ccc(F)cc2)C1` (stereo unspecified), for which the activation is -0.38% (inactive).
The figure for `COc1ccc2nc(SCc3ccccc3)nc(C)c2c1` is 7.19% (active); for `CCOC(=O)c1cccc(NC(=O)CN(C)S(=O)(=O)c2ccc(-c3cocn3)s2)c1` it is -1.38% (inactive); for `COC(=O)c1cc(N2CCNCC2)nc2ccccc12` it is 0.41% (inactive).
On to `O=C(c1c(Cl)cccc1Cl)N1CCN(c2cccc3[nH]ccc23)CC1`, for which the activation was -0.37% (inactive).
As to `COC(=O)c1cccc(Cn2ccc3ccc(-c4ccc5ccn(C(=O)C6CCCCC6)c5c4)cc32)c1`, the activation is 2.46% (inactive).
The value for `Cc1ccc2nc(NC(=O)C3CSC4(C)CCC(=O)N34)sc2c1` (stereo unspecified) was -0.71% (inactive).
Turning to `Cc1ccc(NC(=O)CN2CCc3ccccc3C2)cc1C`, the activation is -0.52% (inactive).
Regarding `O=C(Cc1c[nH]c2ccccc12)N/N=C/c1cccc(F)c1`, the activation was -2.14% (inactive).
The value for `CCN(CC)CCn1c(/N=C/c2cc(Br)ccc2O)nc2ccccc21` was 6.13% (active).
The value for `CCOP1(=O)C=C(C(C)(C)C)OC1c1ccc(F)cc1` (stereo unspecified) was -0.68% (inactive); that for `Cc1nc(NC(=O)C(C)(C)C)sc1[N+](=O)[O-]` was -0.38% (inactive).
Consider `CC1CC(C)CN(CCCNC(=O)c2csc3c2CCCCC3)C1` (stereo unspecified), for which the activation is 0.75% (inactive).
Take `COc1ccccc1-c1ccc([C@@H]2C[C@H]3[C@H](CON3C)CN2S(=O)(=O)c2cc(Cl)cc(Cl)c2)cc1`: the activation is 1.1% (inactive).
The figure for `Cn1c(=NC(=O)c2ccco2)sc2cccc(F)c21` is 10.7% (active); for `CC(=O)N1CCc2cc(S(=O)(=O)NCCC(=O)N3CCCC3)ccc21` it is 1.64% (inactive).
Consider `O=C(Nc1ccccc1C(=O)NCCCn1ccnc1)c1ccc(Cl)cc1Cl`, for which the activation is -0.66% (inactive).
The figure for `COc1cc(OC)cc(-c2cc3ccc(F)cc3cn2)c1` is 3.13% (inactive).
The figure for `Brc1ccc(-c2noc(-c3ccccc3)n2)o1` is 7.04% (active); for `CN(C)Cc1cn(-c2ccc(-c3noc4c3C(=O)N(CC(=O)N3CCOCC3)CC4)cc2)nn1` it is 2.44% (inactive).
The value for `O=C1NC(Nc2nc3ccccc3s2)(C(F)(F)F)C(=O)N1C1CCCCC1` (stereo unspecified) was 2.82% (inactive); that for `C=CCN1C(=O)[C@@H](CC(=O)N2CCN(C(=O)OCC)CC2)[C@]2(C(=O)OCC)CCCCC/C=C/12` was 0.11% (inactive); that for `COC(=O)C[C@@H]1CC[C@@H]2[C@H](COc3ccc(NC(=O)c4cccc(F)c4)cc3C(=O)N2C)O1` was -2.02% (inactive).
For the compound `CN(CCOc1ccccc1)C(=O)c1cc(COc2c(F)cccc2F)on1`, the activation was -1.26% (inactive).
For the compound `O=C(Nc1ccc(Br)cc1)OCCN1C(=O)CCC12CCC(c1ccccc1)CC2` (stereo unspecified), the activation was -1.25% (inactive).
The figure for `Cc1cccc(N2CCN(Cc3c(C)n(C)n(-c4ccccc4)c3=O)CC2)c1C` is -2.12% (inactive); for `COc1ccc(-c2cc(C(=O)NC(C(=O)O)C(C)C)c(C)o2)cc1OC` (stereo unspecified) it is 1.96% (inactive); for `CC(=O)Nc1ccc(NC(=O)COc2ccccc2C(=O)Nc2cccc(Cl)c2Cl)cc1` it is 5.68% (active).
As for `CN(C)CCNC(=O)c1ccc(Cl)c2cc3ccccc3nc12`, the activation was 13.5% (active).
On to `Clc1ccc(Nc2ccc3ccccc3n2)cc1`, for which the activation was 17.1% (active).
The value for `O=C(Nc1cccc2cccnc12)c1ccc2sc([C@H]3C[C@H](O)[C@@H](CO)O3)nc2c1` was -3.24% (inactive).
The value for `CCOc1ncccc1C(=O)OCC(=O)c1c[nH]c2ccccc12` was 4.68% (inactive).
The figure for `O=C(Nc1c(Cl)c(C2CC2)nn1-c1ccccc1)C(Cl)(Cl)Cl` is -0.16% (inactive).
For the compound `CC(=O)C1=C(C)N(Cc2ccc(Cl)cc2)C(=S)NC1c1ccc(F)cc1` (stereo unspecified), the activation is 0.56% (inactive).
The figure for `Cc1ccc(Cn2cc(CN3[C@@H](CC(C)C)COc4ccc(Cl)cc4S3(=O)=O)nn2)cc1` is -0.25% (inactive); for `Cc1[nH]c2ccccc2c1-c1ccc(Cl)nn1` it is -0.07% (inactive); for `COc1ccc(N2CCN(CCNS(=O)(=O)c3ccc([N+](=O)[O-])cc3)CC2)cc1` it is -2.96% (inactive).
The value for `O=C(OCC(=O)N1CCOCC1)c1ccc2ccccc2c1` was 0.31% (inactive).
Consider `CCN(CC)S(=O)(=O)c1cc(C(=O)Nc2ccccn2)ccc1C`, for which the activation was 5.61% (active).
As to `COc1ccc(CN2C(=O)N3Cc4cc(OC)ccc4C3CS2(=O)=O)cc1` (stereo unspecified), the activation was -4.29% (inactive).
The figure for `CC(C)(C)C(=O)Nc1c(Br)c(C2CC2)nn1-c1ccccc1` is -0.94% (inactive); for `Cc1cc(OC(=O)c2ccccc2Cl)ccc1N1C(=O)CCC1=O` it is -1.68% (inactive).
As for `Cc1ccc2cccc(OCCCOc3ccccc3CO)c2n1`, the activation is -0.62% (inactive).
With `COc1ccc(C2COC(=O)C2=N)c(NC(=O)c2ccccc2)c1` (stereo unspecified), the activation was 8.16% (active).
The figure for `CCOC(=O)c1c(NC(=S)SC)sc(C(=O)N2CCc3ccccc3C2)c1C` is -0.42% (inactive); for `Cc1ccc(SCCC(=O)NCc2ccccn2)cc1` it is 0.97% (inactive); for `OC(c1ccccc1)c1nc(-c2cnc3ccccc3c2)cs1` (stereo unspecified) it is 7.43% (active).
With `Cc1ccc(C)c(CN2CCC(CNC(=O)C3CCCN(c4ncnc5c4nc4n5CCCCC4)C3)CC2)c1` (stereo unspecified), the activation is -1.74% (inactive).
`Cc1ccccc1C(=O)Nc1ccccc1Sc1ccccc1`: the activation was -0.9% (inactive).
The figure for `Cc1ccc2nc(-c3ccc(CN4CCC(n5cc(-c6ccccc6)[nH]c5=O)CC4)cc3)c(-c3ccccc3)nc2c1` is -2.64% (inactive); for `CCn1c(SCCC(C)C)nnc1-c1c[nH]c2ccccc12` it is -1.13% (inactive).
For `COc1ccc2c(c1)N(C)/C(=C1/SC(=S)N(NC(C)=O)C1=O)S2`, the activation is -1.24% (inactive).
The figure for `Nc1ccc2c(c1)C(O)c1ccc(Cl)cc1-2` (stereo unspecified) is 0.07% (inactive).
The figure for `Cc1nc2ccc(NC(=O)C(F)(F)F)cc2o1` is 0.11% (inactive); for `COC(=O)CNC(=O)c1ccc2c(c1)S(=O)(=O)c1ccccc1C2=O` it is -0.44% (inactive).
The figure for `COc1ccc(-c2cc(C3CCN(c4ncccc4[N+](=O)[O-])CC3)[nH]n2)cc1` is -1.95% (inactive).
With `NNC(=O)C1CCCn2c1nc1sc3c(c1c2=O)CCCC3` (stereo unspecified), the activation is 8.63% (active).
`Cc1nnc(SCC(=O)N2CCN(c3ccccc3)CC2)n1-c1ccccc1`: the activation is 6.51% (active).
The figure for `O=[N+]([O-])c1ccc(N/N=C2/CCCCC2c2ccccn2)c([N+](=O)[O-])c1` (stereo unspecified) is 0.53% (inactive); for `O=C(Nc1ccc2ccccc2c1)Nc1ccc2snnc2c1` it is -0.5% (inactive); for `Nc1cc(=O)c2[nH]cnc2[nH]1` it is -0.07% (inactive).
The figure for `Cn1cccc1C(=O)N1CCc2ccccc2C1` is 0.07% (inactive).
